Nrf2 block: inhibitors of Nrf2 signaling | A549 ARE-Fluc reporter, luciferase luminescence, 18-24 h | 360,000 tested, 2.1% active | Potency, µM (doses to about 46 µM), without a hit: at the top dose activity change, negative = inhibition, hits mostly inhibitors | AID 504444; note: % is set by controls: 0 for no effect and ±100 for the full control effect; nearly all actives have a fitted effect of over 60% in size
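A549 ARE_Fluc cells (5000/well, 5% FBS OPTI-MEM) pre-incubated 2 h, then treated with compounds 18-24 h at 37C/5% CO2 in concentration-response. CellTiter-Fluor viability read first; BugLite luciferase luminescence after 15 min at room temperature gives Nrf2 activity.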
A549 viability: A549 cytotoxicity, counter-screen for Nrf2 inhibitors. AID 504648. 390,000 tested, 0.16% active. Potency, µM (series often up to 46 µM), without a hit: at the top dose activity change, negative = cytotoxicity, usual class: inhibitors. A549 ARE-Fluc cells, CellTiter-Fluor viability, 18-24 h; note: % is set by controls: 0 for no effect and ±100 for the full control effect
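A549 ARE-Fluc cells in 5% FBS OPTI-MEM, 5000 cells/well, rested 2 h then exposed to compounds in concentration-response for 18-24 h at 37 °C. Viability by CellTiter-Fluor fluorescence (Ex 405/Em 525) after 30 min; luciferase luminescence (BugLite, 15 min, RT) read afterwards.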
ELG1 repair inh: inhibitors of ELG1-dependent DNA repair in HEK293T cells; 330,000 tested, 2.3% active; HEK293T ELG1-luciferase reporter, luminescence, 16 h; DNA damage induced by 5-fluorouridine; Potency, µM (doses to about 46.1 µM), for inactives: top-dose activity change, negative = inhibition, most hits filed as inhibitors; note: % is set by controls: 0 for no effect and ±100 for the full control effect; nearly all actives have a fitted effect of over 55% in size
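DMSO vehicle served as the neutral condition. Each well held 2,000 cells given 5-fluorouridine plus compound; after 16 hr at 37 °C/5% CO2, ONE-Glo was added and luciferase measured 30 min later.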
Nrf2 ARE act: activates Nrf2 signaling; AREc32 ARE-luciferase reporter (MCF7-derived line), luminescence, 24 h; 410,000 tested, 0.31% active; Potency, µM (doses to about 46.1 µM), without a hit: top-dose activation, hits mostly activators; note: % of control where 0% means no effect; nearly all actives have a fitted effect of over 65% in size
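ARE-driven firefly luciferase activity in AREc32 cells measured after a 24 hr compound exposure at 37 deg C, using Steady-Glo reagent and a 30 min room-temperature hold.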
mIDH1 inhibitor: inhibitors of human mutant IDH1 R132H; 390,000 tested, 0.093% active; IDH1-R132H enzyme, NADPH consumption, diaphorase/resazurin fluorescence; Potency, µM (series often up to 76.6 µM), for the others: at the highest dose activity change, negative = inhibition, hits mostly inhibitors; O75874; note: % is set by controls: 0 for no effect and ±100 for the full control effect; nearly all actives have a fitted effect of over 65% in size
Target sequence (O75874 whole entry R132H, stated change not applied): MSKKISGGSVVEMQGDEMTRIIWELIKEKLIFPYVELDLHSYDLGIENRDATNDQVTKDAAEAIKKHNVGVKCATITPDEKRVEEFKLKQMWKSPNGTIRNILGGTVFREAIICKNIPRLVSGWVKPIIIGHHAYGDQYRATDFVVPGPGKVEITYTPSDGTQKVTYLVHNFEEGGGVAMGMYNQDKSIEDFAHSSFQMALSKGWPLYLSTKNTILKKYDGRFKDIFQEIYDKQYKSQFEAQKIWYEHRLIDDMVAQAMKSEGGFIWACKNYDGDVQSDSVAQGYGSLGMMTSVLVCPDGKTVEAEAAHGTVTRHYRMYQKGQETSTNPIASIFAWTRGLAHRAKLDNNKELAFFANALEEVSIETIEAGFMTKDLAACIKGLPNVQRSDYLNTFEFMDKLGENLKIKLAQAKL
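IDH1-R132H (0.5 ug/mL dispensed) in pH 7.5 Tris buffer was preincubated 30 min with compound, then given a substrate mix of 0.016 mM NADPH and 2 mM alpha-KG for 80 min at room temperature; remaining NADPH was read by diaphorase/resazurin fluorescence.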
* marks the source's active call; other numbers are inactive results; ? = inconclusive; . = no result shown; [ ] = remark or other dose. Compounds with a hit are over-represented: about 3.8% of the library has one in this group of screens. Calls come from the whole dose curve; as a rule, active = well fitted curve in the direction sought with a large enough effect; inconclusive = small, poorly fitted or top-dose-only effect, or another doubt; inactive = no such curve, though single readings can be large; an effect the other way counts as inactive or inconclusive. Potency is the fitted concentration of half-maximal effect.

SMILES	Nrf2 block	A549 viability	ELG1 repair inh	Nrf2 ARE act	mIDH1 inhibitor
COC(=O)c1ccsc1NC(=O)CN1CCN(Cc2ccc3c(c2)OCO3)CC1	5%	2%	5.2µM*	0%	0%
C[n+]1c(-c2ccccc2)cc2c(=Cc3ccccc3)c3ccccc3n21	21µM*	?	.	7%	-6%
CCCC(=O)Nc1nc(C)c(-c2csc(Nc3cc(OC)ccc3OC)n2)s1	?	-6%	5.2µM*	1%	8%
Cc1ccc(NS(=O)(=O)c2ccc3c(c2)CC(C)N3C(=O)C2CCC2)cc1Cl (stereo not given)	21µM*	-16%	.	2%	7%
CC(=O)Oc1c(Cl)c(N2CCOCC2)c(OC(C)=O)c2ccccc12	?	-3%	?	16µM*	5%
COc1ccc(S(=O)(=O)NCCCCCC(=O)O)cc1C(=O)O	-2%	-1%	-14%	0%	-3%
Cc1cc(OCCCCOc2ccc(S(N)(=O)=O)c(C)c2)ccc1S(N)(=O)=O	12µM*	-6%	-24%	9%	4%
C#CCOCCOCCOCCNc1nc(N2CCN(C(=O)[C@H](CCCCN)n3cc(CN)nn3)CC2)nc(N2CCN(C(=O)[C@H](CC(N)=O)n3cc(C(N)[C@H](C)CC)nn3)CC2)n1 (stereo not given in full)	-1%	-4%	?	0%	3%
CNc1cc(C(=O)Nc2cccc(OCc3ccccc3)c2)ncn1	.	.	.	1%[9.22 µM]	.
Cc1ccc(S(=O)(=O)CCSc2nc(C)cc(C)c2C#N)cc1	21µM*	-21%	-27%	4%	3%
O=C(c1ccccc1)N1CCN(C(=O)c2ccc([N+](=O)[O-])cc2)CC1	?	0%	12%	0%	1%
CC(=O)Nc1ccc(NC(=O)CN2C(=O)CC(c3ccco3)Sc3ccccc32)cc1 (stereo not given)	-7%	-1%	.	0%	-1%
CCOc1cc(NC(=O)c2ccco2)c(OCC)cc1NC(=O)c1cc(OC)c(OC)c(OC)c1	18µM*	-4%	?	1%	-9%
Cc1ccc(S(=O)(=O)NCCCNS(=O)(=O)c2ccccc2[N+](=O)[O-])cc1	18µM*	3%	-6%	5%	-2%
CC(=O)NCc1nnc2c3ccccc3c(-c3ccccc3)nn12	-11%	-5%	?	0%	3%
CCn1c(CNC(=O)c2ccc(OC)cc2)nnc1SCC(=O)Nc1ccc(C)cc1	12%	-9%	.	-1%	2%
O=C(CC1(O)C(=O)Nc2cc(Cl)cc(Cl)c21)c1ccccc1O (stereo not given)	-27%	-13%	1%	16µM*	7%
COc1cccc(-c2nc(SCC(=O)NC3CCCC3)c(-c3ccc(F)cc3)[nH]2)c1	18µM*	?	.	0%	1%
O=C(CN1C(=O)CCSc2ccccc21)Nc1ccc(C(F)(F)F)cc1	-30%	3%	.	1%	-2%
Cc1ccc(-c2nc(C(Cl)Cl)c3ccccc3n2)cc1	?	?	23µM*	5%	0%
Fc1cccc(Cl)c1/C=C/c1cnc2ccccc2n1	?	2%	?	3.5µM*	-3%
N#C/C(=C/c1ccc(N2CCCC2)c([N+](=O)[O-])c1)c1nc2ccccc2[nH]1	27%	-2%	?	0%	0%
COC1=C(Nc2ccccc2)C(=O)c2ccccc2C1=O	-1%	-2%	1%	0%	0%
CN(C(=O)CSc1nc2ccc(NC(=O)COc3ccc(F)cc3)cc2s1)c1ccccc1	?	-12%	.	-1%	.
CN(c1ccccc1)S(=O)(=O)c1cccc(NC(=O)COc2ccccc2)c1	?	8%	?	5%	3%
COc1c(Cl)cc(Cl)cc1/C=N/NC(=O)c1nnn(-c2nonc2N)c1CN1CCC(C)CC1	-7%	-11%	3%	11%	-20%
COc1cccc2c1cc1c(=O)n(CC(=O)NCc3ccco3)nc(C)n12	14%	5%	.	3%	-17%
CC(C)CNS(=O)(=O)c1ccc(CCC(=O)N2CCN(c3ccc(F)cc3)CC2)cc1	-18%	-1%	12µM*	0%	15%
c1nc(NCc2ccoc2)c2cc(-c3ccc4c(c3)OCO4)ccc2n1	14%	-3%	.	.	.
Cc1ccc2nc(N(CCCN(C)C)C(=O)c3ccc(S(=O)(=O)N4CCc5ccccc5C4)cc3)sc2c1	21µM*	?	-19%	15%	-3%
